Drawing on PMC12136788, this text covers binding signal for 14 molecules.

Positions count from the first letter of the chain named. Over roughly 24,000 sequences, “enrichment r” has its median near 0.99; the highest 2% begin near 3.7. The entries come from a sample that favours the highest values as a whole.

Sequences and labels used below:
T1: UNK ZnF1-3 (human, UniProt Q9C0B0 31-174)
T1 sequence: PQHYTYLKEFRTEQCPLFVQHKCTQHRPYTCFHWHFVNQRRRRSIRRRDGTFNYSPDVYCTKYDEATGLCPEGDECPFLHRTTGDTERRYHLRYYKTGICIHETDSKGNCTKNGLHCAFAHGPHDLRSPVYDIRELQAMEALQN

B1: 44216504_44217224_307_CDS_ENSG00000096384_ENST00000371646|human|control|control (ssRNA)
RNA: GGGAGUUCUACAGUCCGACGAUCCAAAGUCAGGGUACGUUCCUGAGGGUUGGGGAUGAUGUCAAUUUUCAGCUCUUUACCACUGUCCAACUUCGAAGGGUCUGUCAGGCUCUCAUAGCGAAUCUUGUCCAAGGCAUCAGAAGCCAACAGAGGAUUGAGCAUCA
B2: chr1:133829981:133829982:+_ENSMUSG00000026434_ENSMUST00000062264|mus_hu|FALSE|FALSE (ssRNA)
RNA: GGGAGUUCUACAGUCCGACGAUCUAUCAGAAAUAUAGAAUACAUUUUUCAAUCUAAUGAAUUAAUUUUAAAAGGGACCCUAAACAAGAAGCCCAAUCAAAUGCACACAAGUAAUCUAGAAGACAUGAUUACCUCUAAAAUAUGCAACAGAGGAUUGAGCAUCA
B3: chr3:120321071:120321072:+_ENSG00000065518_ENST00000184266|hu_hu|FALSE|FALSE (ssRNA)
RNA: GGGAGUUCUACAGUCCGACGAUCUCAUUGCCAGACUUAAUAUGAGAGGUGAAAUGUUCGAUCCAAUUUUCCUUCCUGGAUAAGUUUUUCUUUCCUAUCCCUCUCAGUUUUGAUAAUAUAAUAAAUGAAGAUGAGGGGCCCAAACAACAGAGGAUUGAGCAUCA
B4: chr7:151048522:151048523:+_ENSG00000013374_ENST00000566856|hu_mus|hu_hu_hu_mus_True|48_98 (ssRNA)
RNA: GGGAGUUCUACAGUCCGACGAUCCUGUUUCUUAUUUAUGACAAUUUUGAUGUAAUUUUCUUGAAAUCCGAAAGUUUCAGCUAUUUGGGACCUCAGUUCUCUACCAGUGACAUGCAAGCGGGUCUCCAACAAGCUUUUCUUAUCCAACAGAGGAUUGAGCAUCA
B5: chr3:67279072:67279073:+_ENSMUSG00000027774_ENSMUST00000077271|mus_mus|FALSE|FALSE (ssRNA)
RNA: GGGAGUUCUACAGUCCGACGAUCUGCCCAGAAUCCUACCUCUUGAUGAGAGGACUGUGAGUUUUGAGGCCAACAGGGGCUAUAUACACACAGCCCUUAUGUCCAAAAAAAAAAAAAGCAGUGAAGUAAAUUUAUAUAUAUUUUCAACAGAGGAUUGAGCAUCA
B6: chr2:203071746:203071747:-_ENSG00000116030_ENST00000392246|hu_hu|FALSE|FALSE (ssRNA)
RNA: GGGAGUUCUACAGUCCGACGAUCCACCACAAGCCUGAAAAUGCAAUGUCCUGAAAAAGGUGACCUCUCUGUGCACACGUAAUUUUUAAAAAGGAGAGGGUAAUAUGAAGGGGACUGAGGCUUGAUCACCAAAAAUCAGCACAACAACAGAGGAUUGAGCAUCA
B7: chr7:138235809:138235810:+_ENSG00000122779_ENST00000415680|hu_mus|FALSE|FALSE (ssRNA)
RNA: GGGAGUUCUACAGUCCGACGAUCAGAAGCAUCACACCUUGCACGAAGAAGGUGCCGUAACCUGUAUGUAAUCAGCCGCUUGCUGUACAGCAAGGCUGUGCUGCUGCCACUGGAAACAGCCCAUUUAGAAAAAUGCAUGACGUGCAACAGAGGAUUGAGCAUCA
B8: chr16:49524686:49524687:-_ENSG00000102935_ENST00000562871|hu_mus|FALSE|FALSE (ssRNA)
RNA: GGGAGUUCUACAGUCCGACGAUCAAUUAAAAGGAAAUAUUCAGACAAUAGCCAAGCAAUCACAUCACGAUGCACAAUUACCUAGAAUUGCAAUUAAAAAGUAGUUAACUGAAGGGGGGGGGGGGGAGAAAGAAAAACAAGAAACAACAGAGGAUUGAGCAUCA
B9: chr1:133829981:133829982:+_ENSMUSG00000026434_ENSMUST00000062264|mus_hu|motif|central (ssRNA)
RNA: B2 RNA with U80G, A81G
B10: 55340085_55340205_1272_CDS_ENSMUSG00000021488_ENSMUST00000099490|mouse|control|control (ssRNA)
RNA: GGGAGUUCUACAGUCCGACGAUCUUCUUUCUGUUUCCCUCUUUUCCUAAGGACAGGUAGUUCUUCAAAUUGAUGUCUGCCUUCAAACAUGACGAUUGCUUUUCCAGCCACCCAGGCUUUUUCAGAAGGGUCUCCAAAAGCCUCCAACAGAGGAUUGAGCAUCA
B11: chr15:83907240:83907241:-_ENSMUSG00000018865_ENSMUST00000082365|mus_mus|motif|central (ssRNA)
RNA: GGGAGUUCUACAGUCCGACGAUCGCUGUGAAAGAUACUAAUUCUUGGUGCAGUCUGGCAUCUGUGGGGCCUCUUCCACACCGGCCAGUGCCUUCAGAUGCCACCCGCAGCCUCGGGCCAGCUUCCCUGCCGAAACAUUCCUUGCAACAGAGGAUUGAGCAUCA
B12: chr2:242276830:242276831:+_ENSG00000168385_ENST00000391971|hu_mus|FALSE|FALSE (ssRNA)
RNA: GGGAGUUCUACAGUCCGACGAUCUAAGGGCUUCAGUCCAUGUCCAAAAGGUGAAAUGAAGUAGAAGCAACAAUGUACCCUGUUAUCAAUGAUGUGACGCCUGUUCAGUCCACUCUCAUCAUGUAGGUAGCGUUCAAACUGCUCCAACAGAGGAUUGAGCAUCA
B13: chr17:45747064:45747065:+_ENSG00000108424_ENST00000290158|hu_hu|hu_hu_hu_mus_True|28_58 (ssRNA)
RNA: GGGAGUUCUACAGUCCGACGAUCGCCCACAGUCCACGCUGUUGUGUCUCGAACAACUACACUGGGGUCUUUCAUUAAUUCUAUUAGGGUGGGCAUAGCCUGUAUGACUAGUGGUUUCAGUUGAUUAGGCUCUGGUCCUUCCAACAACAGAGGAUUGAGCAUCA
B14: chr1:52246310:52246311:-_ENSMUSG00000026103_ENSMUST00000114513|mus_mus|motif|central (ssRNA)
RNA: GGGAGUUCUACAGUCCGACGAUCGCCCAUCUUGUCAAGAGGAGGAGACCAACACAUCAUGCCCAUGACGUUGGGGACAACGGAAAGAAUACCCCCAGCAACUCCAGAUUUUGCAGGAAGACCAACAUGGAACGCAAACUGCCCCAACAGAGGAUUGAGCAUCA

This assay deals with T1, UNK ZnF1-3. Nature of the assay: nsRBNS (natural sequence RNA bind-n-seq); RBNS binding buffer (assumed for nsRBNS): 25 mM Tris pH 7.5, 150 mM KCl, 3 mM MgCl2, 0.01% Triton X-100, 500 ug/ml BSA, 20 U/ml SUPERase-In, 4 C; UNK is unkempt and MSI1 is Musashi-1; names of the RNAs are library labels; protein concentration not given here; high values mean tight binding.
In turn, B1 came in with a binding signal of 0.999 enrichment R. B2 returned a binding signal of 4.97 enrichment R. B3 displayed a binding signal of 2.02 enrichment R. As to B4, the binding signal was 0.854 enrichment R. With B5 the figure was 4.32 enrichment R; with B6, 3.8 enrichment R; with B7, 0.971 enrichment R. In the case of B8, the binding signal stood at 1.26 enrichment R. The molecule B9 gave a binding signal of 5.06 enrichment R. As for B10, the binding signal is 0.635 enrichment R. On to B11, for which the binding signal was 0.646 enrichment R. Take B12: the binding signal was 0.794 enrichment R.

With B13, the binding signal amounted to 0.639 enrichment R. In turn, B14 registered a binding signal of 1.07 enrichment R.
